Test results reported in the supplement of paper PMC12494721.
Where a name gives a salt, the structure may show the parent alone.

Columns and labels:
Conditions in all cases: incubation time: 27 h, anaerobic, 37 °C;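 for the amine columns active = adjusted P below 0.05 in both replicates with a change the same way and a mean fold change under 0.8 or over 1.25; inactive = the rest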
[1] = system: Clostridium sporogenes DSM 1664; test: growth (OD595) fold change vs plate DMSO controls (fold change (ratio)); higher = more growth
Outline: (§1)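 Growth is calculated as fold change against the median of the DMSO control wells on each plate. Readings at 595 nm from anaerobic mGAM cultures (96-well, 27 h, 37 °C) were blank-subtracted, background-corrected with 20 µM compound solutions in water, and converted to OD by a calibration factor of 5. Fold changes above 1.5 were recorded as NA, and results are means of 2 biological replicates.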

[2] = system: Escherichia coli IAI1; test: as above
Outline: as §1

[3] = system: Klebsiella aerogenes DSM 30053; test: as above
Outline: as §1

[4] = system: Ruminococcus gnavus DSM 108212; test: as above
Outline: as §1

[5] = system: Klebsiella aerogenes DSM 30053; test: fold change of Histamine concentration vs plate DMSO controls (fold change (ratio)); higher = more amine produced, active = hit call of the paper (significant change in both replicates, either direction)
Outline: (§2)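 Each value is the fold change relative to DMSO-only wells on the same plate. Four gut bacterial strains were grown anaerobically in mGAM at 37 °C for 27 h in 80 µL wells, starting at OD 0.1 before a 1:1 dilution, with compounds at 20 µM final (sweeteners 50 µM). Whole cultures were extracted with cold acetonitrile/methanol containing 0.1% formic acid, centrifuged, and amines were quantified by LC–triple-quadrupole MS (dynamic MRM) against external calibration curves with within-batch drift correction. Values are means of 2 biological replicates.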

[6] = system: Clostridium sporogenes DSM 1664; test: fold change of Tryptamine concentration vs plate DMSO controls (fold change (ratio)); higher = more amine produced, active = hit call of the paper (significant change in both replicates, either direction)
Outline: as §2

[7] = system: Ruminococcus gnavus DSM 108212; test: as above
Outline: as §2

[8] = system: Escherichia coli IAI1; test: fold change of Putrescine concentration vs plate DMSO controls (fold change (ratio)); higher = more amine produced, active = hit call of the paper (significant change in both replicates, either direction)
Outline: as §2

[9] = system: Klebsiella aerogenes DSM 30053; test: as above
Outline: as §2

[10] = system: Escherichia coli IAI1; test: fold change of Cadaverine concentration vs plate DMSO controls (fold change (ratio)); higher = more amine produced, active = hit call of the paper (significant change in both replicates, either direction)
Outline: as §2

[11] = system: Klebsiella aerogenes DSM 30053; test: as above
Outline: as §2

[12] = system: Ruminococcus gnavus DSM 108212; test: fold change of 2-Phenylethylamine concentration vs plate DMSO controls (fold change (ratio)); higher = more amine produced, active = hit call of the paper (significant change in both replicates, either direction)
Outline: as §2

Structure (SMILES)	growth [1]	growth [2]	growth [3]	growth [4]	fold change of Histamine concentration [5]	fold change of Tryptamine concentration [6]	fold change of Tryptamine concentration [7]	fold change of Putrescine concentration [8]	fold change of Putrescine concentration [9]	fold change of Cadaverine concentration [10]	fold change of Cadaverine concentration [11]	fold change of 2-Phenylethylamine concentration [12]
COc1c(-c2ccc3cc(NS(C)(=O)=O)ccc3c2)cc(-n2ccc(=O)[nH]c2=O)cc1C(C)(C)C [Dasabuvir] (20 µM)	1.04	0.964	1.01	0.849	0.969 (inactive)	0.847 (inactive)	0.747 (active)	1.01 (inactive)	0.999 (inactive)	0.989 (inactive)	0.99 (inactive)	0.754 (inactive)
COc1cc(N)cn[n+]1-c1ccccc1 [Amezinium metilsulfate] (20 µM)	1.05	1.04	1.08	1.07	0.987 (inactive)	1.05 (inactive)	1.06 (inactive)	0.969 (inactive)	0.98 (inactive)	1.02 (inactive)	0.995 (inactive)	1.11 (inactive)
Nc1ccccc1S(N)(=O)=O [o-Sulfanilamide] (20 µM)	0.883	1.01	1.01	1	1.02 (inactive)	0.958 (inactive)	0.928 (inactive)	1.03 (inactive)	1.01 (inactive)	1 (inactive)	1 (inactive)	0.905 (inactive)
Cn1cc(C(=O)Nc2ccc(F)cc2-c2ccc(Cl)c(Cl)c2)c(C(F)F)n1 (20 µM)	1.12	1	0.972	1.21	1.06 (inactive)	1.01 (inactive)	0.907 (inactive)	1.01 (inactive)	1.01 (inactive)	0.998 (inactive)	0.986 (inactive)	0.931 (inactive)
CO[C@@]1(NC(=O)Cc2cccs2)C(=O)N2C(C(=O)O)=C(COC(N)=O)CS[C@@H]21 [Cefoxitin sodium salt] (20 µM)	0	0.00646	1.45	0	1.21 (inactive)	0.0449 (active)	0.0768 (active)	0.153 (active)	1.09 (inactive)	0.623 (active)	1.11 (inactive)	0.0566 (active)
CCN(CC)CCOCCOC(=O)C(CC)(CC)c1ccccc1 [Oxeladin citrate] (20 µM)	1.05	0.997	1	1.01	0.957 (inactive)	1.01 (inactive)	0.889 (inactive)	1.01 (inactive)	1.02 (inactive)	1.01 (inactive)	0.994 (inactive)	0.865 (inactive)
CCOc1ccccc1C(N)=O [Ethenzamide] (20 µM)	1.07	1	1.01	0.956	1.02 (inactive)	1.1 (inactive)	1.01 (inactive)	0.983 (inactive)	0.985 (inactive)	0.986 (inactive)	0.978 (inactive)	1.03 (inactive)
Cc1c(O)c(=O)n(-c2ccccc2)n1C [Antipyrine, 4-hydroxy] (20 µM)	1.04	1.02	1.02	0.689	0.913 (inactive)	0.985 (inactive)	0.987 (inactive)	1.01 (inactive)	0.956 (inactive)	0.973 (inactive)	1.01 (inactive)	0.932 (inactive)
CCCNC(=O)NS(=O)(=O)c1ccc(Cl)cc1 [Chlorpropamide] (20 µM)	0.913	1.03	0.983	1.03	1.17 (inactive)	0.956 (inactive)	1.13 (inactive)	0.938 (inactive)	1.03 (inactive)	0.993 (inactive)	1.1 (inactive)	1.31 (active)
Cc1nc2n(c(=O)c1CCN1CCC(c3noc4cc(F)ccc34)CC1)CCCC2O (configuration not stated) [Paliperidone] (20 µM)	0.897	1.01	0.982	1	1.05 (inactive)	0.998 (inactive)	0.966 (inactive)	1.06 (inactive)	1.02 (inactive)	0.993 (inactive)	0.986 (inactive)	0.983 (inactive)
O=C1CC2(CCCC2)CC(=O)N1CCCCN1CCN(c2ncccn2)CC1 [Buspirone hydrochloride] (20 µM)	0.958	1.07	0.968	0.992	1.09 (inactive)	1.05 (inactive)	1.05 (inactive)	1.02 (inactive)	1.01 (inactive)	1.05 (inactive)	0.99 (inactive)	1.05 (inactive)
